Screening results deposited in PubChem by National Center for Advancing Translational Sciences (NCATS).
DT40 TDP1 no CPT: qHTS for Inhibitors of human tyrosyl-DNA phosphodiesterase 1 (TDP1): qHTS in cells in absence of CPT. DT40 Tdp1-/- hTDP1 cells, no CPT, ATP luminescence, 48 h. Potency, µM (titrated, usually from 46.2 µM), without a hit: at the highest dose activity change, negative = growth inhibition, hits mostly inhibitors. actives 15% (n = 420,000); also: potency is read from the fitted curve at half-maximal effect; nearly all actives have a fitted effect of over 55% in size
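Cells were dispensed at 400 per well, compounds added by pin tool, plates incubated ≥48 hr at 37 °C, then CellTiter-Glo added for 30 min at room temperature before luminescence reading. Line: DT40 Tdp1-/- complemented with hTDP1; camptothecin omitted.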
TDP1 cell CPT: qHTS for Inhibitors of human tyrosyl-DNA phosphodiesterase 1 (TDP1): qHTS in cells in presence of CPT; AID 686979, 2013; Potency, µM (series often up to 46.2 µM), for inactives: at the top dose activity change, negative = growth inhibition, actives largely listed as inhibitors; actives 12% (n = 420,000); chicken DT40 Tdp1-/-;hTDP1 cells + 20 nM CPT, ATP luminescence, 48 h; also: potency is read from the fitted curve at half-maximal effect; nearly all actives have a fitted effect of over 55% in size
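Chicken DT40 Tdp1-/- cells complemented with human TDP1, 400 cells/well, exposed to compounds plus 20 nM camptothecin for at least 48 h at 37 C; viability read as ATP content by CellTiter-Glo luminescence.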
HT1080-NT tox: qHTS for induction of synthetic lethality in tumor cells producing 2HG: qHTS for the HT-1080-NT fibrosarcoma cell line. HT-1080-NT fibrosarcoma viability, CellTiter-Glo ATP luminescence, 48 h. Potency, µM (highest dose often 46.1 µM), inactives show at the highest dose activity, negative = less viability, most hits filed as cytotoxic. actives 1.6% (n = 360,000). AID 686970, 2013;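 also: NT is the 2HG producing partner of a matched IDH1 knockdown line; potency is read from the fitted curve at half-maximal effect; 0% = DMSO-treated cells and -100% = media-only wells without cells; nearly all actives have a fitted effect of over 55% in size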
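Toxicity toward the 2HG-producing NT line was scored as %Activity, normalised to DMSO and no-cell wells, from CellTiter-Glo luminescence after 48 hours' treatment.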
HT1080 IDH1KD tx: qHTS for induction of synthetic lethality in tumor cells producing 2HG: qHTS for the HT-1080-IDH1KD cell line; HT-1080 IDH1 knockdown viability, ATP luminescence, 48 h; Potency, µM (highest dose often 46.1 µM), without a hit: top-dose activity, negative = toxicity, usual class: cytotoxic; AID 686971, 2013; actives 2% (n = 360,000);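 also: potency is read from the fitted curve at half-maximal effect; 0% = DMSO wells and -100% = cell-free medium wells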
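IDH1KD HT-1080 cells, 750/well, RPMI + 5% FBS; compound pinned after 2 h settling; 48 h, 37 °C; CellTiter-Glo luminescence; % activity normalised to DMSO and no-cell wells; curves fitted, classed by r2 and efficacy.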
IL1B secr inh: qHTS for Inhibitors of Inflammasome Signaling: IL-1-beta AlphaLISA Primary Screen. AID 743279, 2014. actives 4.7% (n = 360,000). THP-1 LPS/ATP IL-1B secretion, AlphaLISA, 16 h; stronger effect = lower value. activity change, % at 57.5 µM; in the data active = activity change below about -50%; inconclusive = mostly about -30% to -49%
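THP-1 cells pretreated 1 hr with compounds (up to 57.5 uM final), then stimulated with LPS (250 ng/mL final) plus ATP (1.25 mM final); secreted IL-1B measured by AlphaLISA after 16 hr, decreased signal indicating inhibition.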
* hit, by the source's call; i = inactive; ? = inconclusive; nt = not tested or not shown; [ ] = dose if it differs, or a comment. This is a sample that favours compounds with a hit; in the whole collection about 19% have one here. Unless noted, calls follow the shape of the dose curve; as a rule, active = well fitted curve in the direction sought with a large enough effect; inconclusive = small, poorly fitted or top-dose-only effect, or another doubt; inactive = no such curve, though single readings can be large; an effect the other way counts as inactive or inconclusive. Unless noted, % is scaled to controls: 0 for no effect and ±100 for the full control effect.

SMILES	DT40 TDP1 no CPT	TDP1 cell CPT	HT1080-NT tox	HT1080 IDH1KD tx	IL1B secr inh
COCCn1c(=O)c(CCc2ccccc2)nc2cnc(N3CCN(C)CC3)nc21	-22%	-16%	nt	nt	nt
CCc1cc(C(=O)NNC(=O)CCl)sc1C	?	15µM*	-25%	-12%	-28
Cc1cc(C)cc(C(=O)NCC(=O)OCC(=O)NC2CC2)c1	4%	6%	17%	20%	-1
Cc1ccc(C)c(N2CCN(S(=O)(=O)c3ccc(-c4cnc(C5CC5)o4)cc3)CC2)c1	9.2µM*	15µM*	nt	nt	nt
CN(C)CCN(Cc1ccccc1)c1ccnc(N(C)C)c1C#N	?	-25%	2%	8%	-25
O=C(CSc1nnc(-c2ccc(OC(F)F)cc2)o1)NC(=O)NCc1ccco1	?	-15%	-1%	0%	0
Cc1ccc(-n2nc3c(=O)n(C(C)C(=O)NCCCc4ccccc4)nc(C)c3c2C)cc1 (stereo not drawn)	9.2µM*	16µM*	-3%	-20%	-9
CCN1CCN(c2cc(C)c3cc(NC(=O)c4ccncc4)ccc3n2)CC1	?	?	-5%	-6%	3
Cc1cc(OCC(=O)N(Cc2ccc(N(C)C)cc2)CC2CCCO2)ccc1Cl (stereo not drawn)	-100%	23µM*	nt	nt	nt
Cc1cc2nn(-c3ccc(F)cc3)nc2cc1NC(=O)c1cc(Cl)ccc1Cl	-25%	?	nt	nt	nt
CN1C(=O)C(O)(CC(=O)c2ccccn2)c2cc(Br)ccc21 (stereo not drawn)	5.2µM*	5.8µM*	?	-21%	86
O=C(NCC1CCCO1)c1cc2c(=O)[nH]c3ccccc3c2s1 (stereo not drawn)	-29%	-1%	6%	4%	-6
COc1cc(OC)cc(C(=O)Nc2ccc3nc(N4CCC(C)CC4)cc(C)c3c2)c1	4.6µM*	9.2µM*	nt	nt	nt
Cc1csc(N/N=C/c2c(F)cccc2Cl)n1	?	?	-8%	-19%	30
O=C(Nc1ccc2c(c1)OCO2)C1CC(=O)N(c2ccccc2)C1 (stereo not drawn)	0%	0%	-2%	14%	11
COC(=O)c1c(C)oc(C)c1S(=O)(=O)N(Cc1ccccc1)C(C)C	16µM*	13µM*	-6%	-11%	2
O=C(c1cnn2c(C(F)F)cc(C3CC3)nc12)N1CCCC1	-24%	-17%	3%	6%	21
CCOC(=O)C(C(C)=O)C(c1ccc(OC)cc1)C(C(C)=O)C(=O)OCC (stereo not drawn)	-15%	1%	3%	5%	7
COc1ccc(Cl)cc1NC(=O)C1CCN(S(=O)(=O)c2ccc3c(c2)CC(C)N3C(C)=O)CC1 (stereo not drawn)	21µM*	16µM*	nt	nt	nt
O=C(CCN=C1NS(=O)(=O)c2ccccc21)Nc1ccc(Cl)cc1F	15%	-17%	-2%	-1%	34
CC(C)CC(NC(=O)C1CCCN1C(=O)OC(C)(C)C)C(=O)NCC(N)=O (stereo not drawn)	-14%	0%	0%	2%	6
CC(C)OCCCn1c(SCC(N)=O)nc2c(sc3ccccc32)c1=O	?	21µM*	nt	nt	nt
CC(C)(C)C1CCc2c(sc(NC(=O)c3cccc(Cl)c3)c2C(N)=O)C1 (stereo not drawn)	-1%	-3%	nt	nt	nt
